Screens: PubChem, National Center for Advancing Translational Sciences (NCATS)
Compounds with a hit are over-represented: about 2.5% of the library has one in this group of screens.
Cruzain inh noDet – cruzain (T. cruzi) inhibition without detergent. P25779. purified cruzain, Z-FR-AMC fluorescence, no detergent. Potency, µM, inactives show max response, negative = inhibition, hits mostly inhibitors. actives 2.3% (n = 200,000). AID 1476;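 also: plate controls were enzyme without inhibitor for no effect and buffer without enzyme for full effect; nearly all actives have a fitted effect of over 40% in size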
Target sequence (P25779 123-467 limits assumed): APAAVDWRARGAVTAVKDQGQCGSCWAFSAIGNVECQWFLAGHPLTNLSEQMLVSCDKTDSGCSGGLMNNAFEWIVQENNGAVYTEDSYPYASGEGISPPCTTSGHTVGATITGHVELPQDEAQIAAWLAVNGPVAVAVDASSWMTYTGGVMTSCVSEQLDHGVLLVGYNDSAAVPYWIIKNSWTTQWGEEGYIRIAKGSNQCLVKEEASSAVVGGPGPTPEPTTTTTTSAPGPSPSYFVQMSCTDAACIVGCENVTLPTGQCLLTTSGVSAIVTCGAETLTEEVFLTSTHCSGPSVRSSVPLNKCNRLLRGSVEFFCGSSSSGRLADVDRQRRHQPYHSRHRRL
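Detergent-free condition (0.00005% Triton X-100) in acetate buffer pH 5.5 with DTT. 1.5 nM enzyme and compound were pre-mixed 15 min, then 2 uM Z-FR-AMC substrate added; reaction progress from fluorescence change between first and third reads (60 s).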
Cruzain Triton – inhibitors of Trypanosoma cruzi cruzain with detergent; P25779; purified cruzain, Z-FR-AMC fluorescence, 0.01% Triton; Potency, µM, without a hit: max response, negative = inhibition, actives largely listed as inhibitors; actives 0.43% (n = 200,000);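 also: plate controls were neutral wells for no effect and buffer without enzyme for full effect; nearly all actives have a fitted effect of over 40% in size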
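In this qHTS format, compounds are incubated with 1.5 nM cruzain for 15 min at room temperature before 2 uM Z-FR-AMC is added. Release of AMC is followed at 360/450 nm, and progress is taken as the 60 s fluorescence difference.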
Starred values were filed as active, the others as inactive; u = inconclusive. Calls follow the shape of the dose curve; as a rule, active = well fitted curve in the direction sought with a large enough effect; inconclusive = small, poorly fitted or top-dose-only effect, or another doubt; inactive = no such curve, though single readings can be large; an effect the other way counts as inactive or inconclusive. Potency is read from the fitted curve at half-maximal effect.

SMILES	Cruzain inh noDet	Cruzain Triton
COc1ccc(-c2ccc(C#N)c(SCC(=O)Nc3sc4c(c3C#N)CCC4)n2)cc1	13µM*	-11%
O=C(Nc1ccccc1)Nc1nnc(SCc2ccc(Cl)cc2)s1	u	-1%
N#Cc1cc2c(=O)n3ccccc3nc2n(-c2nnc(SCc3ccccc3)s2)c1=O	3%	1%
Cc1ccc(C)c(NC(=S)NC(NC(=O)Cc2ccccc2)C(Cl)(Cl)Cl)c1 (stereo not given)	25µM*	4%
COc1ccc(-c2nnc(SCC(=O)N3CCC(C)CC3)o2)cc1	0%	-3%
c1ccc(C2=Nc3ccccc3OC2)cc1	-18%	-3%
CCC(=O)N1CCc2cc(CNC(=O)c3ccccc3C)ccc21	0%	2%
COc1cc2ccccc2cc1C(=O)N1CCN(c2nc3c(C)cc(C)cc3s2)CC1	-26%	-5%
Cc1cc(NC(=O)c2ccc(F)cc2)ccc1-c1cc2ccccc2oc1=O	5%	-2%
COc1cccc(/C=C2/SC(=S)N(CC(=O)Nc3nnc(C)s3)C2=O)c1	-23%	-9%
O=C(c1ccc2nc(-c3ccco3)c(-c3ccco3)nc2c1)N1CCC2(CC1)OCCO2	u	25µM*
[O-]/C(=C(\C(=S)Nc1cccc2ccccc12)[n+]1ccccc1)c1ccc(Cl)s1	7.9µM*	-14%
Cc1c(NC(=O)c2ccccc2)cccc1[N+](=O)[O-]	-16%	-3%
COc1ccccc1CNC(=O)CC(c1ccc(OC)c(OC)c1)N1Cc2ccccc2C1=O (stereo not given)	-10%	-3%
NC(=S)N=Nc1c(O)[nH]c2ccc(F)cc12	5µM*	14µM*
COc1ccc(NS(=O)(=O)c2cccc(-c3nnc4n3CCCCC4)c2)cc1	10%	4%
O=C(CNC(=O)c1ccccc1)OC(C(=O)c1ccccc1)c1ccccc1 (stereo not given)	4µM*	6.3µM*
COC(=O)c1cc2sc(C)cc2n1Cc1cccc(OC)c1	-13%	-6%
Cc1cc(NC(=O)c2cccs2)cc(-c2nc3cc(Cl)ccc3o2)c1O	-9%	2%
Cc1ccc(OCc2nc(-c3ccc(-n4cccc4)cc3)no2)cc1C	25µM*	4%
Cc1cc(C)c2c(CC(=O)Nc3ccc(S(=O)(=O)N4CCCCC4)cc3)coc2c1	u	-7%
CC(C)NC(=O)C1CCN(C(=O)N2CC(C)Oc3ccccc32)CC1 (stereo not given)	3%	-3%
COc1cc(-c2nc3ccccn3c2Nc2ccccc2C)ccc1O	0%	-12%
CN(C)CCCCN1CCc2c(n(C)c3ccccc23)C1=O	5%	0%
COc1ccc(N=Cc2c(O)n(-c3cccc(C)n3)c(=O)c3ccccc23)cc1	u	-9%
SMILES	Cruzain inh noDet	Cruzain Triton
CCOC(=O)c1ccc(NC(=O)Nc2cc(C)on2)cc1	16µM*	2%
COc1ccc(-c2cn(-c3ccc(C)cc3)c(S(=O)(=O)CC(=O)Nc3ccc(F)cc3)n2)cc1	16µM*	-11%
O=C(CCn1c(=O)oc2ccccc21)Nc1nc2ccccc2s1	10%	-8%
COc1cccc(NC(=O)C2CCC(CNS(=O)(=O)c3ccc4c(c3)CCCC(=O)N4)CC2)c1 (stereo not given)	1%	-1%
Cc1nc(Nc2ccccc2)c2nc(-c3ccccc3)n(CCN3CCOCC3)c2n1	u	-8%
O=S(=O)(c1ccc(F)cc1)n1ccc(-c2cccc(OCc3c(F)cccc3Cl)c2)n1	-12%	10%
Cn1cc(CCCC(=O)NCc2cccc(Br)c2)c2ccccc21	-23%	-2%
COc1ccc(-c2nn(CC(=O)Nc3ccc(Cl)c(Cl)c3)c(=O)c3ccccc23)cc1	7.9µM*	-1%
CCC(C)c1ccc(OCC(=O)O)cc1 (stereo not given)	-2%	3%
COc1ccc(-c2oc(NC(=O)c3ccc(C)cc3)c(C#N)c2-c2ccc(OC)cc2)cc1	13µM*	3%
CCCCn1cc2c(c1-c1ccccc1Br)c(=O)n(C)c(=O)n2C	6%	-3%
COCC(=O)N1CCC[C@@]2(CCN(C(=O)Nc3cccc(C#N)c3)C2)C1	3%	6%
COc1cccc(-c2ccc3ncnc(NCCc4c[nH]c5ccc(OC)cc45)c3c2)c1	u	-4%
CCOC(=O)c1c(-c2ccccc2)oc2ccc(N(C(C)=O)S(=O)(=O)c3cc(C)ccc3C)cc12	-10%	-3%
CNC(=S)N/N=C/c1cn(Cc2ccc(F)cc2)c2ccccc12	u	-13%
c1cncc(-c2nnc(SCc3nc4ccccc4[nH]3)o2)c1	u	-2%
CCCSc1nc2c(c(=O)[nH]c(=O)n2C)n1Cc1ccc(C)cc1	-23%	0%
Cc1[nH]c(=O)[nH]c(=O)c1CSc1nnc([C@@H](NC(=O)OC(C)(C)C)C(C)C)o1	0%	10%
Cc1cccn2c3c(c(=O)nc12)C(c1ccc(F)cc1)CC(=O)N3 (stereo not given)	4%	1%
Cc1ccc(C2CC(=O)Oc3cc(C)c(Cl)cc32)cc1 (stereo not given)	0%	-2%
Cc1ccc(C(=O)Oc2oc(-c3ccco3)nc2C=Nc2ccccc2)cc1	13µM*	10µM*
COc1ccc(CCNc2oc(/C=C/c3ccc(OC)c(OC)c3)nc2C#N)cc1	16µM*	-25%
CCn1cc(/C=N/NC(=O)c2cc3c(ccc4ccccc43)o2)c2ccccc21	7.9µM*	-2%
Cc1c(/C=N/NC(=O)c2ccccc2O)c2ccccn2c1C(=O)c1ccc(F)cc1	25µM*	-12%
CCc1cc2c(N=Nc3c(O)[nH]c4ccccc34)ncnc2s1	-14%	-1%
SMILES	Cruzain inh noDet	Cruzain Triton
Cc1ccc(C2CC(=O)N3CN(Cc4ccco4)CSC3=C2C#N)cc1 (stereo not given)	-5%	-3%
O=S(=O)(c1ccc2nc(Nc3cccc(F)c3)ccc2c1)N1CCCC1	-29%	-17%
COc1cn(CC(=O)Nc2ccccc2)c(CN2CCCCC2)cc1=O	14%	2%
CCC(C)NC(=O)C(=O)Nc1c2c(nn1-c1ccccc1)CS(=O)(=O)C2 (stereo not given)	-15%	0%
COc1ccc2[nH]c(=O)c(CN(Cc3cccs3)C(=S)Nc3cccc(C)c3)cc2c1	u	-3%
Cc1coc2c(C)c3oc(=O)c(CCC(=O)NCCc4ccccc4F)c(C)c3cc12	4%	-3%
Cc1cccc(NC(=O)CN2C(=O)COc3ccc(S(=O)(=O)Nc4ccccc4)cc32)c1C	u	3%
O=C(c1ccccc1)c1nc2ccccc2n(CCCn2c(=O)c(C(=O)c3ccccc3)nc3ccccc32)c1=O	10µM*	-1%
O=C1OCCN1C(=O)[C@H]1[C@H](c2ccccc2)C(c2ccccc2)=NN1c1ccc(Br)cc1	20µM*	-5%
Oc1c(/C=N/Nc2cccc3cccnc23)ccc2ccccc12	32µM*	0%
Cc1cc(C)c2c(c1)c(C)cc1nnc(SCC(=O)c3ccccc3)n12	-13%	-1%
